Screening data deposited in PubChem BioAssay by National Center for Advancing Translational Sciences (NCATS).
ELG1 DNA repair: inhibitors of ELG1-dependent DNA repair in HEK293T cells | HEK293T ELG1-luciferase reporter, luminescence, 16 h; DNA damage induced by 5-fluorouridine | Potency, µM (top dose mostly 46.1 µM), usual class: inhibitors | hit rate 2.3% among 330,000; further: nearly all actives have a fitted effect of over 55% in size
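Quantitative HTS, concentration-response format. 2,000 cells/well co-treated with 5-fluorouridine and compound, 16 hr in 5% CO2 at 37 °C; ONE-Glo luminescence read after 30 min.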
ELG1 genotox: induces genotoxicity in HEK293T cells with luciferase-tagged ELG1; HEK293T ELG1-luciferase reporter, luminescence, 16 h; Potency, µM (top dose mostly 46 µM), usual class: activators; hit rate 1.3% among 330,000; further: nearly all actives have a fitted effect of over 60% in size
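HEK293T cells expressing luciferase-tagged ELG1 were treated with compound or DMSO for 16 hr at 37°C. Luciferase activity was then read after 30 min with ONE-Glo at room temperature; rising signal flags genetic stress.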
NPC1 prom act: activators of NPC1 promoter. Huh7 NPC1 promoter luciferase reporter, 24 h. Potency, µM (doses to about 9.22 µM), hits mostly activators. hit rate 2.4% among 320,000. AID 485313; further: nearly all actives have a fitted effect of over 60% in size
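Readout is luciferase luminescence, reflecting NPC1 promoter activation in stably transfected Huh7 cells after 24 h compound exposure at 37 °C in reduced-serum medium with 10% FBS.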
Rab9 prom act: Rab9 promoter activation; Potency, µM (doses to about 9.22 µM), actives largely listed as activators; Huh7 Rab9 promoter-luciferase reporter, luminescence, 24 h; hit rate 2.8% among 320,000; further: nearly all actives have a fitted effect of over 60% in size
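Huh7 cells stably carrying a Rab9 promoter-luciferase reporter, 1500 cells per well in OP-MEM I with 10% FBS, treated with compound 24 hours at 37C. Luciferase activity read by luminescence after 10 minutes with Amplite reagent.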
FLuc modulator: counter-screen for miR-21 project: firefly luciferase inhibitors or activators | hit rate 6.9% among 360,000 | purified FLuc, Km substrates, luminescence inhibition | Potency, µM (doses to about 57.5 µM), usual class: inhibitors; further: nearly all actives have a fitted effect of over 55% in size
Target sequence (P08659 whole entry, looked up): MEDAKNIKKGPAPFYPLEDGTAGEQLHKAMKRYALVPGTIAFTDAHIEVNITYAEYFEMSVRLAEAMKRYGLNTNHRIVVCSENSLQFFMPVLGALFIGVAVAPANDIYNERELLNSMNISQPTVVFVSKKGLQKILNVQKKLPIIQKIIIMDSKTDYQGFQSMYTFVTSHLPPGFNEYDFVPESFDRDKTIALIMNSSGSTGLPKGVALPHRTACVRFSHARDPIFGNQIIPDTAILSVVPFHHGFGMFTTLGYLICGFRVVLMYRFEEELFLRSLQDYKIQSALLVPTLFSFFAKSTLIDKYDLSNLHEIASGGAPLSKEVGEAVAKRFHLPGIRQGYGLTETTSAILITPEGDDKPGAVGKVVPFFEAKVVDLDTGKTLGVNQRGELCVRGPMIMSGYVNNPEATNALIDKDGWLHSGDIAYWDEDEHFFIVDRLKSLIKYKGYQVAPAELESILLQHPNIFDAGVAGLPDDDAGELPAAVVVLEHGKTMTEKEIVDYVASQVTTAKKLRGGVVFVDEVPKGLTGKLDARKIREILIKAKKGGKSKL
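Purified P. pyralis luciferase (10nM final) with 10uM D-luciferin and 10uM ATP (Km levels) in 50mM Tris acetate pH 7.5, 10mM Mg acetate, 0.01% Tween-20, 0.05% BSA; qHTS 6-point titration, ~60 µM downward; luminescence read.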
SMN2 splice enh: increases expression of the SMN2 splice variant. hit rate 2.8% among 210,000. HEK293 SMN2-luciferase splicing reporter, luminescence, 30-36 h. AID 1458. Potency, µM (doses to about 46.1 µM), actives largely listed as activators; further: nearly all actives have a fitted effect of over 55% in size
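HEK293 cells carry an SMN2 minigene-luciferase reporter in which exon 7 inclusion puts luciferase in frame. Cells were seeded at 2000 cells/well, attached for 10-12 hours, then exposed to compounds for 30-36 hours at 37C before ONE-Glo luminescence.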
A number is an active result; n = inactive; u = inconclusive; x = no result given; ! = not confirmed by another sample; [ ] = dose if it differs, or a comment. Most compounds without a hit are left out; they make up all but 9.4% or so of the library. The call rests on the fitted dose curve; in most records, active means well fitted curve in the direction sought with a large enough effect; inconclusive means small, poorly fitted or top-dose-only effect, or another doubt; inactive means no such curve, though single readings can be large; an effect the other way counts as inactive or inconclusive.

SMILES	ELG1 DNA repair	ELG1 genotox	NPC1 prom act	Rab9 prom act	FLuc modulator	SMN2 splice enh
CCc1ccc(S(=O)(=O)/N=C2\C=C(NS(=O)(=O)c3ccccc3)C(=O)c3ccccc32)cc1	n	u	n	n	15µM	x
Cc1ccc(S(=O)(=O)/N=C(\CN2CCOCC2)N2CCCC2)cc1	n	n	n	n	n	n
NNC(=O)[C@@H](O)[C@H](O)[C@H](O)CO	x	x	x	x	x	n[9.22 µM]
O=C(Nc1cccc(-c2nn[nH]n2)c1)c1csc2c1CCCC2	n	n	n	n	11µM	x
CCOC(=O)c1c(Nc2ccc(O)cc2)nnc(-c2ccccc2)c1-c1ccccc1	x	x	x	x	n	n
CCOc1ccccc1C(=O)Nc1cccc2ccccc12	n	n	n	n	n	x
CCOC(=O)C1CCCN(C(=O)c2ccc3c(=O)n(CCOC)c(=S)[nH]c3c2)C1 (centres undefined)	8.2µM	n	n	n	n	n
O=C(CSc1nncs1)Nc1ccc(N2CCCCC2)cc1	u	n	n	n	13µM	x
CC(=O)Cn1cnc2sc(-c3ccccc3)cc2c1=O	u	12.6µM	3.16µM	4.47µM	9.53µM	20µM
COc1ccc(/C(C)=N/NC(=O)c2ccc(N(C)C)cc2)cc1	n	n	n	n	n	n
N#CCCCSc1nnnn1-c1cc(C(F)(F)F)cc(C(F)(F)F)c1	x	x	x	x	x	n
COc1ccc(/C=N/NC(=O)c2cc(C)oc2C)cc1OC	n	n	n	n	u	x
CCc1ccc(S(=O)(=O)N2CCN(c3ccc(Cl)c(Cl)c3)CC2)cc1	x	x	x	x	n	n
Cc1cc(Cl)ccc1OCCCC(=O)N1CCCCC1	u	u	u	u	21.3µM	n
COc1cccc(NC(=O)COC(=O)c2cc(S(=O)(=O)N3CCOCC3)ccc2C)c1	16µM	n	n	n	n	n
CC(=O)Nc1cccc(-c2cn3ccc(C)cc3n2)c1	u	u	3.2µM	1.6µM	4.3µM	x
CCCNC(=O)OC[C@H]1O[C@H](CCO/N=C(\C)CCN2CCc3nc(-c4ccccc4)c(-c4ccccc4)cc3C2)C=C[C@@H]1Oc1ccc(OC)cc1	6.51µM	n	n	n	n	n
COC(=O)c1sccc1NC(=O)Nc1ccc(C)cc1C	n	n	n	n	n	x
CCN(CCNC(=O)CS(=O)(=O)Cc1nc(-c2cccc(OC)c2)oc1C)c1ccccc1	18µM	n	n	n	n	n
Fc1ccc(N=c2ssnc2Cl)c(F)c1	u	n	n	n	19µM	n
C=CCOc1cccc(/C=C2\C(=O)N(Cc3ccc(C)cc3)C(C)=C2C(=O)OC)c1	u	n	n	n	n	n[1.84 µM]
COc1cc(/C=N/NC(=O)c2ccoc2C)ccc1O	u	n	n	n	13.5µM	u
COC(=O)N1C(C2CC2)=Cc2ccccc2C1CC(C)=O (centres undefined)	x	x	x	x	x	n
COc1ccc(/C=C/C(=O)OCC(=O)Nc2cc(S(=O)(=O)N(C)C)ccc2Cl)cc1	n	n	n	n	12µM	n
CCC1=[N+](CC(=O)c2ccc(Br)cc2)CCn2c(C)ccc21	u	n	1.4µM	u	n	x
SMILES	ELG1 DNA repair	ELG1 genotox	NPC1 prom act	Rab9 prom act	FLuc modulator	SMN2 splice enh
O=C(/C=C/c1ccc(Cl)c(Cl)c1)n1cccn1	n	n	n	n	2.7µM	n
COc1ccccc1CC(=O)Nc1cccc2c1CCCC2	n	n	n	n	n	4.5µM
O=C(CSc1nc2ccccc2s1)c1cc2ccccc2o1	x	x	x	x	17µM	n
O=C(Cc1cccs1)Nc1ccc(-c2nnc(-c3ccco3)o2)cc1	n	u	n	u	n	n
Cc1nc(NCc2ccccc2)c2nc(-c3ccccc3)n(C(C)CN(C)C)c2n1 (centres undefined)	x	x	x	x	x	n
CCN(CC)S(=O)(=O)c1ccc(C(=O)NCCSc2c(-c3ccc(C)cc3)[nH]c3ccccc23)cc1	x	x	x	x	n	n
CN(C)CCO[C@](C)(c1ccccc1)c1ccccn1	x	x	x	x	x	n
Cc1ccc(C2CC(=O)N(Cc3ccccc3)c3c2c(C)nn3-c2nc(C)cc(C)n2)cc1 (centres undefined)	x	x	x	x	n	x
O=C(c1cc2cc3ccc(Cl)cc3nc2o1)N1CCN(c2cccc(Cl)c2)CC1	x	x	x	x	n	n
O=C1NC(=O)/C(=C\c2ccc(Oc3cnccn3)cc2)S1	u	u	u	2.8µM	13µM	u
O=C(Nc1cccnc1)c1cc(-c2cc(Cl)ccc2O)n[nH]1	u	n	2.8µM	u	2.4µM	x
COc1ccc(OC(=O)N2CCOCC2)cc1	u	n	n	n	n	x
COc1cccc(C(=O)Nc2ccccc2F)c1	u	u	n	u	u	11µM
Cc1cc2nc(-c3ccc(SCc4ccc(C(=O)O)cc4)nc3)[nH]c2cc1C	u	u	u	u	4.3µM	x
O=C(OCc1ccccc1)c1cccc(-c2nnn(Cc3ccccc3)n2)c1	u	u	n	n	n	7.94µM
CCN(CC)c1ccc(NC(=O)c2ccc(Br)o2)cc1	u	u	1.6µM	0.79µM	5.4µM	11µM
Cc1ccc(NC(=O)C2COc3ccccc3O2)c(C)c1 (centres undefined)	u	n	n	n	u	x
COc1cc(/C=N/Nc2ncc(C(F)(F)F)cc2Cl)cc(OC)c1OC	u	n	n	n	n	n
CCOc1ccc2nc(NC(=O)c3nc(SCc4ccccc4F)ncc3Cl)sc2c1	x	x	x	x	n	n
Cc1ccc(NC(=O)c2cc(-c3cccs3)on2)cc1C	u	u	n	n	u	n
CC(C)c1ccc(S(=O)(=O)NCc2ccc3c(c2)CCN3C(=O)c2ccccc2)cc1	x	x	x	x	n	x
COc1ccc(CC(=O)N/N=C/c2ccc(Cl)s2)cc1OC	u	n	n	n[1.84 µM]	n	x
OC1CCN(c2c3c(nc4cc(-c5ccc(F)cc5)nn24)CCC3)CC1	u	n	n	n	u	n
COc1ccc(C2CC(=O)NC(NC(=O)c3ccc(Br)cc3)=N2)c(OC)c1OC (centres undefined)	x	x	x	x	n	x
Cc1ccc(Cl)cc1N1CCN(C(=O)COCc2cc(-c3ccc4c(c3)OCO4)on2)CC1	x	x	x	x	n	x
SMILES	ELG1 DNA repair	ELG1 genotox	NPC1 prom act	Rab9 prom act	FLuc modulator	SMN2 splice enh
COc1ccccc1/C=C/C(=O)NCCc1ccccn1	u	u	u	2.8µM	13µM	x
COc1cc(NC(=O)Cn2ccc3ccccc3c2=O)cc(OC)c1OC	x	x	x	x	n	n
N#Cc1ccc(OC(=O)c2cc(-c3ccc4c(c3)OCCO4)on2)cc1	x	x	x	x	21µM	x
Cc1ccc(C(=O)Nc2scc(-c3ccccc3)c2C(=O)O)o1	u	n	n	n	15µM	n
CCCN(Cc1nnc(-c2ccccc2Cl)o1)C(=O)c1cc2ccccc2o1	u	n	n	n	u	x
COC(=O)[C@@H]1[C@@H]2C[C@H]3c4[nH]c5ccccc5c4CCN3C[C@@H]2CC[C@@H]1O	x	x	x	x	x	n[9.22 µM]
COc1ccc(C2N=C(c3ccccc3)NO2)cc1OC (centres undefined)	u	u	n	n	11µM	x
C/C(=N\NC(=O)c1cc(-c2ccco2)nc2ccccc12)c1cccnc1	n	n	n	n	13.5µM	n
CN(C)c1ccc(/C=C/c2nc3ccccc3c(=O)[nH]2)cc1	u	0.58µM	0.11µM	0.089µM	0.21µM	x
CCCSc1nnc2c(n1)OC(c1sccc1C)Nc1ccccc1-2 (centres undefined)	x	x	x	x	u	3.2µM
